High-throughput results deposited in PubChem by several laboratories.
Beta apoptosis = blocks beta cell apoptosis | AID 435005 | 300,000 compounds, 0.8% hits | INS-1E cytokine-induced death, ATP luminescence, 48 h; percent of positive-control rescue, neutral wells zero | protection from apoptosis, % (no concentration beside the values);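 active means Every replicate reaches about 75%, or at least half do and their mean reaches it too, limit read from the data; inconclusive means At least half of replicates reach the limit but their mean does not; inactive means Under half of replicates reach the limit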;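 further: 0% = cytokine-treated negative control wells and 100% = positive control rescue; higher means more ATP so stronger rescue from cytokine killing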
A1 inh = inhibitors of the anti-apoptotic protein A1, read as caspase activation. MEF A1-2A-BIM cells, Caspase-Glo 3/7 luminescence, 3 h; percent of clofoctol response, vehicle zero. caspase activation, % (concentration not given with the values). 330,000 compounds, 0.066% hits;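 active means over half of replicate activation scores above 10%, or exactly half above 10 with the replicate mean above 10; inconclusive means replicate mean below 10 yet half the replicates above 10; inactive means over half of replicates below 10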
Mdm2-MdmX inh = disrupts the human Mdm2-MdmX interaction; 330,000 compounds, 3% hits; inhibition, % at 8 µM; SaOS-2 split-luciferase Mdm2/MdmX complementation, luminescence;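 active means inhibition of at least 50% at 8 µM in the primary screen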
Target sequence (O15151 whole entry, looked up): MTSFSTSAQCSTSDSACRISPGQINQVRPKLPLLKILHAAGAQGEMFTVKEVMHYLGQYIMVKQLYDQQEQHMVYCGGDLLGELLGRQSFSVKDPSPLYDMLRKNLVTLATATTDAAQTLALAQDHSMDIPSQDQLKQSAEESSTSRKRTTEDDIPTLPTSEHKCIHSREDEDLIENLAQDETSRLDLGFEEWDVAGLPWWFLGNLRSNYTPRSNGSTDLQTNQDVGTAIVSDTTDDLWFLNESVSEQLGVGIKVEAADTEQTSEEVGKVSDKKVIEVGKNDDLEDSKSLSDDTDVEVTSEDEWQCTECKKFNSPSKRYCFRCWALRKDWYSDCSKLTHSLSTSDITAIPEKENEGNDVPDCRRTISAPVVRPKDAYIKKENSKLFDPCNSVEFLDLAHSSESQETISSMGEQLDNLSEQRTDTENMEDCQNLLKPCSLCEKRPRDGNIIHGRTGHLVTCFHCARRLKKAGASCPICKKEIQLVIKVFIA
Target sequence (Q00987 whole entry, looked up): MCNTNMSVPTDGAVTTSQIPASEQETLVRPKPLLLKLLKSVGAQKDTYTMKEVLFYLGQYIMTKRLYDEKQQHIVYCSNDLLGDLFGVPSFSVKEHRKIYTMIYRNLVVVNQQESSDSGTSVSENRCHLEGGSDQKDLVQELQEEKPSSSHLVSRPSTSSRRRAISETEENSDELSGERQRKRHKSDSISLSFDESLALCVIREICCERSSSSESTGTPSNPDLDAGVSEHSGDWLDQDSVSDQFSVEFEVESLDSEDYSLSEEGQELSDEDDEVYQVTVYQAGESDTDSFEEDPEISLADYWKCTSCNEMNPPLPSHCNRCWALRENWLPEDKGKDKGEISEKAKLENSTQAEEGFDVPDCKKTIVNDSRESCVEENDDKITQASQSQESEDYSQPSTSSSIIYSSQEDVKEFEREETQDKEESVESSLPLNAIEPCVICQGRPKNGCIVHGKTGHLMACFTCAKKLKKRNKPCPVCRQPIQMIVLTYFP
aSyn UTR inh = MLPCN primary screen, SNCA 5' untranslated region; alpha-synuclein 5'UTR reporter, inhibitor activity; inhibition, % (tested at 7.5 µM); 300,000 compounds, 0.82% hits; in the data active means inhibition above about 60%; inconclusive means no clear call, values can overlap the other calls;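 further: H4 neuroglioblastoma cells stably carrying SNCA 5'UTR luciferase fusion; 0% = DMSO wells and 100% = positive control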
CSC inhib = cancer stem cell inhibition | cancer stem cell-like cells viability, luminescence | 300,000 compounds, 1.1% hits | AID 2717 | inhibition, % at 7.5 µM; in the data active means inhibition above about 75%; inconclusive means no clear call, values can overlap the other calls; tested in HMLE shEcad cells
Starred values were filed as active, the others as inactive; u = inconclusive; x = no result shown. Only some compounds are listed: those with a hit (about 4.1% of all), similar ones and a draw of the others.

SMILES	Beta apoptosis	A1 inh	Mdm2-MdmX inh	aSyn UTR inh	CSC inhib
COc1ccc(NC(=O)NC(=O)c2ccccc2)cc1	1	-7	-21	-221	-1
C[C@H](CO)N1C[C@H](C)[C@@H](CN(C)C(=O)Nc2ccc(C(F)(F)F)cc2)Oc2ccc(NC(=O)Cc3ccccc3)cc2C1=O	-1	-1	34	x	11
Cc1onc(-c2c(Cl)cccc2Cl)c1C(=O)NNc1ccccc1	-3	1	11	-6	91*
O=S1(=O)C=C(Sc2nc3ccccc3s2)c2ccccc21	122*	u	-15	-14	141*
CCOc1ccc(CN(C)C(=O)CN2C(=O)NC(c3ccccc3)(c3ccccc3)C2=O)cc1	x	x	13	x	x
COc1ccc(N2CCN(S(=O)(=O)c3c(C)n(C)c(=O)n(C)c3=O)CC2)cc1	-6	0	15	-5	-11
Cc1cc(C)c(S(=O)(=O)/N=C2/C=C(Sc3ncn[nH]3)C(=O)c3ccccc32)cc1C	129*	0	x	x	103*
CC[N+](C)(CC)CCC(c1ccccc1)C1CCCCC1 (stereo not drawn)	105*	0	25	5	-5
O=C(N/N=C/c1ccc(Br)s1)c1cccc([N+](=O)[O-])c1	13	0	29	70*	6
Cc1csc2ncnc(NCCc3ccccn3)c12	79*	0	1	3	-9
CC(=O)C[C@H](O)CC(=O)[C@H]1OC(=O)[C@H](C)C/C=C\Cc2ccccc21	-1	-4	4	x	10
CC1(C)Oc2cc3oc(-c4cc(O)cc(O)c4)cc3cc2CC1O (stereo not drawn)	-10	-1	-8	97*	3
C/C(=C\c1ccccc1F)C(=O)c1c(C)cc(C)[nH]c1=O	-7	1	13	-20	-1
Cc1cc[n+](CC(=O)c2ccccc2)c2ccccc12	117*	0	35	-13	-2
[O-][n+]1onc2c1CCc1c-2nn(-c2ccccc2Cl)[n+]1[O-]	96*	0	43	-155	0
CCCOc1ccc(C(=O)N2CCN(c3ccc(N)cc3Cl)CC2)cc1	4	1	-18	-12	76*
O=C(CN(c1cccc([N+](=O)[O-])c1)S(=O)(=O)c1ccccc1)N1CCCCC1	3	0	-3	-4	-10
Cc1ccc(/C=N/NC(=O)c2nnn(-c3nonc3N)c2-c2cccs2)cc1	4	0	4	69*	-6
C=C1CCN([C@@H](CC(C)C)C(=O)Nc2nc3ccc(Cl)cc3s2)S(=O)(=O)c2ccccc21	1	-1	28	-12	102*
COc1cc(C)c(COc2ncnc3ccccc23)cc1OC	-1	0	21	21	12
Cc1cccc(CN2C(=O)[C@@H]3Cc4c([nH]c5ccccc45)C(C)(C)N3C2=O)c1	x	1	24	-4	76*
Cc1cccc(-n2ncc3c(N4CCCc5ccccc54)ncnc32)c1	2	0	-48	-123	76*
COc1ccc(NC(=O)c2ccccn2)cc1	18	-8	29	75*	18
COc1cc(/C=N/NC(=O)c2nnn(-c3nonc3N)c2C(C)C)ccc1OCc1ccccc1	8	-1	-2	-82	22
O=c1c2cc(NC(=S)NCCCN3CCC(Cc4ccccc4)CC3)ccc2nc2n1CCCCC2	-3	0	48	12	101*
SMILES	Beta apoptosis	A1 inh	Mdm2-MdmX inh	aSyn UTR inh	CSC inhib
C/C(Cl)=C\Cn1c(O)c(N=O)c2ccccc21	-3	2	20	24	23
CC1=Nn2c(nnc2-c2n[nH]c3c2CCC3)SC1	-4	0	16	11	-2
CCOn1c(-n2nc(C)cc2C)nc2ccccc2c1=O	-5	0	30	-20	5
Cc1cc(C(=O)NNC(=O)c2c(-c3c(Cl)cccc3Cl)noc2C)no1	3	1	3	7	-7
CNC(=O)NC(=O)C(C)OC(=O)c1oc2ccccc2c1CSc1ccc(Cl)cc1 (stereo not drawn)	-5	3	29	11	104*
COc1ccc(OC)c(-c2csc(N(CC3CCCO3)C(=O)C3CCCCC3)n2)c1 (stereo not drawn)	3	2	7	0	78*
O=C(Nc1ccccc1)Nc1nnc(Cc2ccc(F)cc2)s1	2	1	7	-33	42
O=C(COc1ccc([N+](=O)[O-])cc1)NNC(=O)Nc1cccc(F)c1	-5	-1	14	5	11
Cc1sc2ncnc(N3CCN(S(=O)(=O)c4ccc(C(C)(C)C)cc4)CC3)c2c1C	124*	u	33	x	6
Oc1c(Br)cc(Br)cc1/C=N/Nc1ccc(Cl)nn1	98*	0	x	97*	100*
O=C(c1cc(-c2ccc(O)cc2)on1)N1CCN(c2ccc(F)cc2)CC1	1	0	6	3	111*
Cc1ccc(NC(=O)c2ccc(NCc3ccco3)c([N+](=O)[O-])c2)cc1Cl	14	31*	31	22	-22
CCOc1ccc(/C=C/C(=O)c2cc(Br)ccc(=O)c2O)cc1	2	1	x	x	46
CCN(c1cccc(C)c1)S(=O)(=O)c1ccc(-n2cccn2)cc1	-4	-1	13	12	-9
Cc1ccc(CSc2ccc(-c3ccc4c(c3)OCO4)nn2)cc1	-8	0	-5	-2	79*
O=C(CCSc1ccc(Cl)cc1)N1CCN(c2ccc(O)cc2)CC1	0	1	-25	-4	106*
O=C(Cn1cnc2ccccc2c1=O)c1cccs1	-1	0	-5	-30	-9
N#Cc1c(-c2ccccc2)cc2nc3ccccc3n2c1N	9	0	-28	-59	-9
CC(C)Oc1ccc(S(=O)(=O)N2CCCCC2)cc1NC(=O)CN1CCCC1c1cccs1 (stereo not drawn)	92*	0	35	x	12
Cc1ccc(C)c(N2CCN(C(=O)c3nn(C)c4c3CS(=O)(=O)c3ccccc3-4)CC2)c1	31	0	22	13	-2
Cc1ccc(NC(=O)CSc2nnc(-c3ccoc3C)n2CCCN(C)C)cc1Cl	1	0	-16	19	-14
CCNC(=O)N(C)C[C@H]1N[C@@](CC)(C(=O)OC)[C@H]2C(=O)N(C)C(=O)[C@@H]12	-1	-1	5	x	-4
Cc1noc(C)c1NC(=O)N(C)C[C@H]1Oc2c(NC(=O)Nc3ccc4c(c3)OCO4)cccc2C(=O)N([C@H](C)CO)C[C@@H]1C	-10	1	15	x	x
CSc1ccc(S(=O)(=O)Nc2ccc(N3CCOCC3)c(Cl)c2)cc1	104*	-1	-20	15	3
CCOC(=O)C1=C(C)Nc2nc3ccccc3n2C1c1ccc(O)cc1 (stereo not drawn)	-10	1	25	6	-4
COc1ccc2c(c1)[nH]c1c(N3CCN(Cc4ccc5c(c4)OCO5)CC3)ncnc12	105*	-1	25	5	9
COc1ccc(-c2nc3ccccc3s2)cc1O	2	-17	2	85*	25
O=C(O)c1ccc(Cl)c(S(=O)(=O)N(Cc2ccccc2)c2ccc(F)cc2)c1	3	0	-5	9	96*
COc1ccc(CNCc2c(O)c(Cl)cc3c(C)c(C)c(=O)oc23)c(OC)c1	-7	0	-4	-3	3
CC(C)c1ccc(NC(=O)c2cc3c(=O)n(C)c4ccccc4c3n2C)cc1	13	0	42	21	76*
